# Data: PubChem BioAssay (NCI)
# The panel holds about 83,000 compounds, 20% with a hit somewhere; the sample as a whole holds those more often.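 A percent growth of 40 corresponds to 60% growth inhibition; 0 means no net growth; -100 means all cells died. Active threshold: below 10.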 A number with no mark means an inactive call. Activity calls are given as the source filed them.
# Tested on: MDA-MB-468 breast
# Experiment: NCI-60 one-dose screen, 48 h (100 = growth as untreated, 0 = no growth, -100 = all killed)
# Conditions: 10 µM unless noted
row,Structure (SMILES),growth
1,Cc1sc2c(c1C)c(=O)nc1c(-c3nc(-c4ccccc4)cs3)n[nH]n12,116%
2,O=C1CC(=O)N2CSCN(C(c3ccccc3)c3nc4ncncc4[nH]3)C2=N1 (stereo not given),102%
3,COc1cc(COC(=O)CCCCC[P+](c2ccccc2)(c2ccccc2)c2ccccc2)c(OC)c2c1OCO2,-2.4% (active)
4,COc1cc(C2CC(=O)Nc3c2ccc2ccccc32)cc(Br)c1OC (stereo not given),-34.3% (active)
5,N=C(N)c1ccc(-c2ccc(-c3ccc(F)cc3)o2)o1,5.37% (active)
6,COCC(=O)Oc1cc(-c2ccc(C)cc2C)c(OC(=O)COC)c(-c2ccc(C)cc2C)c1,-0.64% (active)
7,O=S(=O)(Nc1ccc(C2CC2)cc1)c1ccc(-c2cnc(C3CC3)o2)cc1,18.4%
8,CCCCCCCCCCOC(=O)c1nn(C(C)=O)c2cc(C)c(C)cc12,111%
9,O=C(Nc1cccc(Cl)c1)c1cc(Cl)ccc1O,-1.28% (active)
10,Cc1cc(OC(=O)c2ccc([N+](=O)[O-])cc2)nc2[nH]c(=O)sc12,100%
11,Oc1ccc2cc(Br)ccc2c1-c1c(O)ccc2cc(Br)ccc12,90.9%
12,O=c1ncc(-c2ccc(C(F)(F)F)cc2)c(NC2CCCCCC2)[nH]1,11.8%
13,COc1ccc(-c2nc(/C=N/Nc3cc(C)nc4ccc(Br)cc34)c(C)o2)cc1,-78.9% (active)
14,C[C@H]1O[C@@H](O[C@H]2[C@@H](O)C[C@H](O[C@H]3[C@@H](O)C[C@H](O[C@H]4CC[C@]5(C)C6C[C@@H](O)[C@]7(C)[C@@H](C8=CC(=O)OC8)CC[C@]7(O)C6CC[C@@H]5C4)O[C@@H]3C)O[C@@H]2C)C[C@H](O)[C@@H]1O (stereo not given in full),-61.7% (active)
15,CC1(C)CC[C@]2(C(=O)O)CC[C@]3(C)[C@H](CC[C@@H]4[C@@]5(C)CCC(=O)C(C)(C)[C@@H]5CC[C@]43C)[C@H]2[C@H]1OC(=O)C(F)(F)F,-71% [100 µM] (active)
16,CSc1nc(C)c([N+](=O)[O-])c(N)n1,106%
17,O=C(O)c1ccccc1NCc1ccco1,95%
18,CCCCCCCCCCN1CCC(N2CCCCC2)CC1,-73.2% (active)

row,Structure (SMILES),growth
1,O=C1C=C(Nc2cccc(Br)c2)c2ccccc2C1=O,90.2%
2,CCCCN(CCCC)C(=O)[C@H](CC)[C@@H]1CC[C@@H](C)[C@@H]([C@H](C)[C@@H](O)[C@@H](C)C(=O)[C@H](CC)C2O[C@]3(C=C[C@@H](O)[C@]4(CC[C@@](C)([C@H]5CC[C@](O)(CC)[C@H](C)O5)O4)O3)[C@H](C)C[C@@H]2C)O1 (stereo not given in full),-22.1% (active)
3,COc1ccc(C2CC(c3cc(Cl)c(C)cc3OC)=NN2c2ccc(S(N)(=O)=O)cc2)cc1OC (stereo not given),94.6%
4,CC(C)c1ccc(C(=O)Nc2sc3c(c2C#N)CCC(=O)C3)cc1,-45.7% (active)
5,CCN1CCN(c2nc(C)cc(N(CCCNc3ccnc4cc(Cl)ccc34)Cc3ccc4c(c3)OCO4)n2)CC1,-33.5% (active)
6,Clc1ccc(-c2noc(/C=C\c3ccccc3)n2)cc1,97.7%
7,O=C(N/N=C/c1c(Cl)cccc1Cl)c1ccccc1Nc1ccnc(C(F)(F)F)c1,53.5%
8,CCOC(=O)c1ccc(NC(=O)c2nc(-c3cc(OC)c(OC)c(OC)c3)n(-c3ccc(Cl)cc3)n2)cc1,107%
9,COc1ccc(-c2cc(C(=O)N3N=C(c4ccc(N)cc4)CC3c3ccc(Cl)cc3)c3ccccc3n2)cc1 (stereo not given),18.4%
10,Cn1c(SC(C(=O)Nc2ccc(F)cc2)c2ccccc2)nc2ccccc2c1=O (stereo not given),99.6%
11,O=C(CSc1nc(-c2ccccc2)cc(=O)[nH]1)Nc1nc(-c2ccccc2)cs1,96.6%
12,O=C1C=CC(=Nc2cc(Br)c(O)c(Br)c2)C=C1,51.4%
13,O=S(=O)(N=C1C(Cl)=C(Cl)C(=NS(=O)(=O)c2ccccc2)C(Cl)=C1Cl)c1ccccc1,70.3%
14,C#Cc1nc(C2=C(C)C(O)/C(=N/O)C2)cs1 (stereo not given),74.5%
15,CC1=Nc2cnc(Nc3ccc(N4CCCCC4)cc3)nc2Nc2ccccc21,54.9%
16,O=C(CSC(=S)N1CCCCC1)Nc1ccccc1,103%
17,COc1cc(Nc2cc(C)nc(N3CCN(c4ccnc5cc(Cl)ccc45)CC3)n2)cc(OC)c1,11.2%
